Measurements as given in PubChem BioAssay (NCATS).
Inconclusive results are not listed. Activity calls are given as the source filed them. Unless noted, calls come from the whole dose curve; as a rule, active = well fitted curve in the direction sought with a large enough effect; inconclusive = small, poorly fitted or top-dose-only effect, or another doubt; inactive = no such curve, though single readings can be large; an effect the other way counts as inactive or inconclusive.

Columns and labels:
[1] = target: Lysosomal acid glucosylceramidase (Homo sapiens) (UniProt P04062); assay: Glucocerebrosidase-p2 (AID 348; in the data active = potency below about 10 µM; note: potency is the fitted concentration of half-maximal effect); conditions: purified GBA, blue fluorogenic substrate, 40 min
Sequence of Lysosomal acid glucosylceramidase (Homo sapiens) (P04062 whole entry, looked up): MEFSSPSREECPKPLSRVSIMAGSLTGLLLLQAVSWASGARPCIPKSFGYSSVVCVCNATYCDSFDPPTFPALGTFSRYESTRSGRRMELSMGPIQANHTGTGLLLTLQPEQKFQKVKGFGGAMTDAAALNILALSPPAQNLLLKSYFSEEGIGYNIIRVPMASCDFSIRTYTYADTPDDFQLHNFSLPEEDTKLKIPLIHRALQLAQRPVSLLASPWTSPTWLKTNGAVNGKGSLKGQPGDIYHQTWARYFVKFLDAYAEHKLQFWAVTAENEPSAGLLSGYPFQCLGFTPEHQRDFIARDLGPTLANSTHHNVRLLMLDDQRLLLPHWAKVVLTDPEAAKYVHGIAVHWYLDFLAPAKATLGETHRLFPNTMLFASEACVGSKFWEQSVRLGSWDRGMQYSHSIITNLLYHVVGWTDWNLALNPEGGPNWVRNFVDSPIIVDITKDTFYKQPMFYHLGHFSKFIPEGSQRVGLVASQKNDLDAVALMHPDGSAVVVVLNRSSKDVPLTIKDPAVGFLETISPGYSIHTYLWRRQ
How it was run: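 Normal human glucocerebrosidase (0.2 nM) with blue fluorogenic substrate (80 uM final) in citrate/phosphate pH 5.9 with 10mM sodium taurocholate, 0.01% tween-20; 40 min RT, NaOH/glycine stop; fluorescence Ex 365/Em 440; AC50 from a titration from 0.6 nM upwards.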

[2] = AP1 Signaling Pathway (AID 357; active = well fitted curve in either direction with a large enough effect, not every such curve was filed as active; note: % is set by controls: 0 for no effect and ±100 for the full control effect); conditions: ME-180 AP-1-bla reporter, EGF-induced, beta-lactamase ratio, 5 h; at 7.69 µM (top of the series) unless noted
How it was run: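 Titration-series screen for positive or negative modulators of EC50 EGF-induced signaling in ME-180 cells carrying an AP-1-driven beta-lactamase reporter. After 5 hours at 37 degrees Celsius, CCF4 460nm/530nm emission ratio gave %Activity; AC50 values derived.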

[3] = NFAT Signaling Pathway (AID 444; active = well fitted curve in either direction with a large enough effect, not every such curve was filed as active;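 note: carbachol stimulus at about its EC50 of 1 µM final; % is set by controls: 0 for no effect and ±100 for the full control effect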); conditions: Jurkat NFAT-bla M1, carbachol, beta-lactamase ratio, 5 h; at 7.69 µM (top of the series) unless noted
How it was run: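 Read-out: CCF4 FRET ratio (460 nm/530 nm) after 1 h RT dye loading, used for %activity and AC50 from titration series. Cells: Jurkat NFAT-β-lactamase/M1 line, treated with compound plus 1 uM carbachol for 5 h, 37 °C.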

[4] = Stat Signaling Pathway (AID 446; active = well fitted curve in either direction with a large enough effect, not every such curve was filed as active;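 note: ME-180 cervical cancer cells given 40 pM IL-6 alongside compound; SIE-controlled beta-lactamase reporter measured as 460/530 nm FRET emission ratio; % is set by controls: 0 for no effect and ±100 for the full control effect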); conditions: ME-180 SIE beta-lactamase reporter, IL-6 stimulated, 5 h; at 7.69 µM (top of the series) unless noted
How it was run: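 FRET read-out (405 nm excitation, 460/530 nm emission) of a beta-lactamase reporter under a STAT-inducible element in ME-180 cervical carcinoma cells. Cells with compound receive 40 pM IL-6 for 5 h. Values are normalised to AC90 stimulation and AC90 JAK-inhibitor controls.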

[5] = target: Glucocorticoid receptor (Homo sapiens) (UniProt P04150); assay: GR-GFP Redistribution (AID 450;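 active = compounds whose dose series gives a full or clear partial fitted curve of increased nuclear translocation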; note: potency is the fitted concentration of half-maximal effect); conditions: U2OS GR-GFP nuclear translocation, laser cytometry, 2 h
Sequence of Glucocorticoid receptor (Homo sapiens) (P04150 whole entry, looked up, the tested form may be a part): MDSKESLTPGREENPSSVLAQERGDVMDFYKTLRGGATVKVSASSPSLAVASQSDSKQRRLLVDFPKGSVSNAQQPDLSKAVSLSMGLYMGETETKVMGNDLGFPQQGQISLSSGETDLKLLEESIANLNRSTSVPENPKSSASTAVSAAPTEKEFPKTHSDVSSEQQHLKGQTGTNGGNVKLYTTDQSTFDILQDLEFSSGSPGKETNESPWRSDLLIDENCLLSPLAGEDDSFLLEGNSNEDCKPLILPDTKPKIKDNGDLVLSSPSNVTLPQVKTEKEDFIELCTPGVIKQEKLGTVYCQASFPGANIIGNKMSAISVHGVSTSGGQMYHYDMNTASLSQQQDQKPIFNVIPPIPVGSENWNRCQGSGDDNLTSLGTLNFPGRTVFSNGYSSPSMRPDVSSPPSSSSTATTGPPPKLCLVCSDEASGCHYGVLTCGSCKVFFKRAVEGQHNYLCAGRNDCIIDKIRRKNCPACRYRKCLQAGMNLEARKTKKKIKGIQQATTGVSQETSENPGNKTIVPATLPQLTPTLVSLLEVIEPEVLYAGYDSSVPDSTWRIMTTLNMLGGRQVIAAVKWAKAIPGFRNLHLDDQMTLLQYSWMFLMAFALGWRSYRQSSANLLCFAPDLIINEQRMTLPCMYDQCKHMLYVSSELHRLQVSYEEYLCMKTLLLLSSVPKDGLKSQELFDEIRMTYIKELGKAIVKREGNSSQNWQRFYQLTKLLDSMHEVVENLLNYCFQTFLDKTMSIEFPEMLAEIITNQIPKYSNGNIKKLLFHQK

[6] = target: Glucocorticoid receptor (Homo sapiens) (UniProt P04150); assay: GR-EFC Redistribution (AID 451; calls by dose curve; note: potency is the fitted concentration of half-maximal effect); conditions: CHO-K1 GR-EFC translocation, beta-gal luminescence, 2 h
How it was run: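 Translocation of GR-ED fusion to nuclear EA restores b-gal, read by luminescence after 1 h room-temperature detection. Engineered CHO-K1 biosensor cells, 1,000/well, exposed 2 h at 37 C to titrations up to 46 uM final.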

[7] = target: Mitogen-activated protein kinase 10 (Mus musculus) (UniProt Q61831); assay: JNK3 AlphaScreen Assay (AID 530; active = well fitted curve in either direction with a large enough effect, not every such curve was filed as active;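 note: kinase came from lysate of stimulated human HepG2 cells; signal reports phosphorylation of biotinylated GST-cJun 1-79 at Ser73 with 10 µM ATP; % is set by controls: 0 for no effect and ±100 for the full control effect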); conditions: JNK3 lysate, c-Jun phosphorylation; series mostly up to 57.1 µM
How it was run: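 qHTS titrations with 15 min compound pre-incubation before adding ATP (10 uM final). Read-out: AlphaScreen of Ser73-phosphorylated biotin-GST-cJun using HepG2 lysate JNK3 activated by IL-1β and TNFα.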

[8] = target: 3',5'-cyclic-AMP phosphodiesterase 4B (Homo sapiens) (UniProt Q07343); assay: qHTS Assay for Inhibitors of PDE-IV (AID 607; active = well fitted activation curve with a large enough effect in the main read-out, with a control signal flat, not every such curve was filed as active; note: % of control where 0% means no effect); conditions: HEK293 ACTOne CNG channel cells, membrane potential fluorescence; series mostly up to 22.9 µM
Sequence of 3',5'-cyclic-AMP phosphodiesterase 4B (Homo sapiens) (Q07343 whole entry, looked up): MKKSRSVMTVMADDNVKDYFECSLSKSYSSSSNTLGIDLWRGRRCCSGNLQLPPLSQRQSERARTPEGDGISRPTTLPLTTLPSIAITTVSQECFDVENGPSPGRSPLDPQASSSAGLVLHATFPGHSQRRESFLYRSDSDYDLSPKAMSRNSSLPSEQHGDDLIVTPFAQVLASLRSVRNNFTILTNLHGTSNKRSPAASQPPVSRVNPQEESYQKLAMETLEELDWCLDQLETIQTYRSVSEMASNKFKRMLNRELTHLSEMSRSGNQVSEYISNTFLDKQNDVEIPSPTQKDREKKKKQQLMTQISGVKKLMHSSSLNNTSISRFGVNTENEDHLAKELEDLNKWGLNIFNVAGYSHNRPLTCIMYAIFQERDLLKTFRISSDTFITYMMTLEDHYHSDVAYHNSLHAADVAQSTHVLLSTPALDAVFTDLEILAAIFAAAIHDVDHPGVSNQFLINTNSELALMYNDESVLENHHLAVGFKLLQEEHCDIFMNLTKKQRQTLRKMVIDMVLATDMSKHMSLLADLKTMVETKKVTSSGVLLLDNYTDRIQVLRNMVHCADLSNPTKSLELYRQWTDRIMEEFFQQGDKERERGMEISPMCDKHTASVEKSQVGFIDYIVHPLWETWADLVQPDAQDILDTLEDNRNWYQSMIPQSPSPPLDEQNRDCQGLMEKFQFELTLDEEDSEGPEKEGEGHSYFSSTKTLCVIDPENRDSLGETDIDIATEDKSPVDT
How it was run: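 Cell-based read-out of cAMP via a modified cyclic nucleotide-gated channel and membrane potential dye (535/590 nm) in HEK293 cells expressing PDE4 endogenously. Compounds tested up to 22.9 uM final; 100 uM RO 20-1724 reference.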

[9] = qHTS Assay for Lipid Storage Modulators (AID 1519; calls by dose curve; note: potency is the fitted concentration of half-maximal effect); conditions: Drosophila S3 cells, BODIPY lipid droplet/cell ratio, laser cytometry, cells loaded with oleic acid; for activity change, negative = inhibition: at 57.5 µM (top of the series)
How it was run: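 Cells seeded at 5,000 per well were treated with compounds over a concentration series and loaded with oleic acid (400 uM, as added). Lipid droplet fluorescence (488 nm excitation, 500-530 nm channel) was read by laser-scanning cytometry and normalized to 20 uM Triacsin C.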

[10] = target: Dual specificity protein kinase CLK4 (Homo sapiens) (UniProt Q9HAZ1); assay: qHTS Assay for Inhibitors of CDC-like Kinase 4 (Kinase-Glo Assay) (AID 1770); conditions: recombinant Clk4, Kinase-Glo ATP depletion luminescence; series mostly up to 66.7 µM; note: % is set by controls: 0 for no effect and ±100 for the full control effect; nearly all actives have a fitted effect of over 65% in size
Sequence of Dual specificity protein kinase CLK4 (Homo sapiens) (Q9HAZ1 whole entry, looked up): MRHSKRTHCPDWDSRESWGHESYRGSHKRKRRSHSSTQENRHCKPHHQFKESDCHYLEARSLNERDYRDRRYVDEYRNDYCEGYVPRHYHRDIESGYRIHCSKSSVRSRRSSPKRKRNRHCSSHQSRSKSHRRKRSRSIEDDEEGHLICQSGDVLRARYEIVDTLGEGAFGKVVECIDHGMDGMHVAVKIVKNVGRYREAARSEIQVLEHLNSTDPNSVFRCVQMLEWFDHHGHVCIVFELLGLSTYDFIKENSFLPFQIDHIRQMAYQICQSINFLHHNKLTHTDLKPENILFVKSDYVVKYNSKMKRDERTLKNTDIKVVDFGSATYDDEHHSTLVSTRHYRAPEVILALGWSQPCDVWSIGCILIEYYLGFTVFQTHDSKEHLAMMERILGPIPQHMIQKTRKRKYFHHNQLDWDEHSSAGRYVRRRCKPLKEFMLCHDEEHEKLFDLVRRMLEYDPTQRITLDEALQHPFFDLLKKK
How it was run: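 Recombinant human Clk4 (25 nM) phosphorylated RS repeat peptide (100 uM) with 1 uM ATP in Tris pH 7.5/MgCl2/EGTA/DTT/Triton buffer for 4.5 h at room temperature. Residual ATP was quantified by Kinase-Glo luciferase luminescence.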

[11] = target: Dual specificity protein kinase CLK4 (Homo sapiens) (UniProt Q9HAZ1); assay: qHTS Assay for Inhibitors of CDC-like Kinase 4 (ADP-Glo Assay) (AID 1771); conditions: recombinant CLK4, ADP-Glo luminescence; series mostly up to 80 µM; note: % is set by controls: 0 for no effect and ±100 for the full control effect; nearly all actives have a fitted effect of over 70% in size
How it was run: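 Compounds are pin-transferred onto substrate mix (100 uM RS peptide, 1 uM ATP), then 25 nM Clk4 is added. After 1 hr at room temperature, ADP-Glo reagent runs 45 min, detection reagent 30 min, then luminescence is read.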

[12] = target: Dual specificity protein kinase CLK4 (Homo sapiens) (UniProt Q9HAZ1); assay: qHTS Assay for Inhibitors of CDC-like Kinase 4 (ADP-FP Assay) (AID 1795); conditions: Transcreener ADP fluorescence polarization; series mostly up to 50 µM; note: % is set by controls: 0 for no effect and ±100 for the full control effect; nearly all actives have a fitted effect of over 60% in size
How it was run: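 Recombinant human Clk4 (6.25 nM) phosphorylated RS repeat peptide (100 uM) with 1 uM ATP in Tris pH 7.5/MgCl2/EGTA/DTT/Triton buffer for one hour. ADP was quantified by Transcreener competitive fluorescence polarization against an ADP calibration curve.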

[13] = target: Ubiquitin carboxyl-terminal hydrolase 1 (Homo sapiens) (UniProt O94782); assay: Inhibitors of USP1/UAF1: Pilot qHTS (AID 504865); conditions: purified USP1/UAF1, Ub-rhodamine cleavage fluorescence; series mostly up to 54.9 µM; note: nearly all actives have a fitted effect of over 35% in size; note: potency is the fitted concentration of half-maximal effect
Sequence of Ubiquitin carboxyl-terminal hydrolase 1 (Homo sapiens) (O94782 whole entry, looked up): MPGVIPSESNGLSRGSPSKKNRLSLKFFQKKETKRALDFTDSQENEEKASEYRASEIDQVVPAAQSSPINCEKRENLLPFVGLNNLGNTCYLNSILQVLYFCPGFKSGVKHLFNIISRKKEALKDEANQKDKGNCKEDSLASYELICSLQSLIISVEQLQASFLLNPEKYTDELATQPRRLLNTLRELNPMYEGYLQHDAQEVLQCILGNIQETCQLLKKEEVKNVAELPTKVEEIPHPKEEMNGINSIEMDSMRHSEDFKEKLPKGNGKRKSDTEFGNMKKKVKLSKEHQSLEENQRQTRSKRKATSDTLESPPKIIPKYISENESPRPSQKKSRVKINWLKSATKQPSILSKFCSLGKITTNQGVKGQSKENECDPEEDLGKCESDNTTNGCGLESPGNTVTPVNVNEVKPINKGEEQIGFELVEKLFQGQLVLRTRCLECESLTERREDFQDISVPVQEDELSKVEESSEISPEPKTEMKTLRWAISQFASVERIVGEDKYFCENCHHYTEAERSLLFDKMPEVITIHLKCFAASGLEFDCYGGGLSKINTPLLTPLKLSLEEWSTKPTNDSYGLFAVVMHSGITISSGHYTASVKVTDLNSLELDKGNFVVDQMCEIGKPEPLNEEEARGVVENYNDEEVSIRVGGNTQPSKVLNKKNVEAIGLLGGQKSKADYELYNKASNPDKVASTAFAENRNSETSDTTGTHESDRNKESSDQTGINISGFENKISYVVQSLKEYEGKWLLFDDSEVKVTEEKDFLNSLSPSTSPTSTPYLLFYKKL
How it was run: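 USP1/UAF1 complex (1nM) preincubated with compound 15 min at room temperature, then Ub-Rho substrate (150nM final) added. Fluorescence read kinetically at 480/540 nm, 6 reads every 60 seconds. Buffer: 50mM HEPES pH 7.8, 0.5mM EDTA, 0.1 mg/ml BSA, 1mM TCEP, 0.01% Tween-20.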

[14] = Primary qHTS for small molecule stabilizers of the endoplasmic reticulum resident proteome: Secreted ER Calcium Modulated Protein (SERCaMP) assay (AID 1508630); conditions: SH-SY5Y GLuc-SERCaMP (Gaussia luciferase released on ER calcium loss) secretion, thapsigargin, luminescence; series mostly up to 38.4 µM; note: % is set by controls: 0 for no effect and ±100 for the full control effect
How it was run: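 The SH-SY5Y reporter protocol was run at 3 concentrations up to 38.3 uM (primary) or 11 concentrations (follow-up): 16 h compound, 100 nM thapsigargin for 4 h, then extracellular luciferase luminescence.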

[15] = qHTS Assay for Identification of Small Molecule Agonists for Hypoxia Response Element Signaling Pathway (AID 914; active = well fitted activation curve with a large enough effect in the signal ratio, with a control signal flat, not every such curve was filed as active; the % refers to the signal ratio; note: potency is the fitted concentration of half-maximal effect; for activation: % of control where 0% means no effect); conditions: ME-180 (cervical carcinoma) HRE-bla reporter, beta-lactamase ratio, CoCl2, 17 h; activation: stronger effect = higher value
How it was run: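 HRE-bla ME-180 cells with beta-lactamase reporter under hypoxia response element, compounds with EC50 CoCl2 for 17 hours at 37 C. CCF4 substrate, 460nm/530nm emission ratio gave %Activity; AC50 from titration series.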

[16] = measured here: cell count channel max response
[17] = measured here: lipid channel max response

SMILES	Potency [1]	activity change, negative = inhibition [2]	activity change, negative = inhibition [3]	activity, negative = inhibition [4]	Potency [5]	Potency [6]	outcome [7]	Potency [8]	activity change, negative = inhibition [9]	max response [9, 16] [%]	max response [9, 17] [%]	Potency [10]	Potency [11]	Potency [12]	Potency [13]	Potency [14]	Potency [9]	Potency [15]	activation [15]
COCCn1c(=O)cnc2cnc(N3CCN(C)CC3)nc21	> 11.4 µM (inactive)	-13.3% (inactive)	-29.3% (inactive)	-12.7% (inactive)	> 9.22 µM (inactive)	> 46 µM (inactive)	inactive	inactive	0.388% (inactive)	4.53	3.72	inactive	inactive	inactive	inactive	inactive	–	–	–
COc1ccc(-c2nc3cnc(Nc4ccccc4)nc3n(C[C@H]3CCCO3)c2=O)cc1	> 11.4 µM (inactive)	26.1% (inactive)	–	–	> 9.22 µM (inactive)	> 46 µM (inactive)	inactive	–	–	2.79	-87.2	inactive	inactive	inactive	inactive	inactive	11.2 µM (active)	–	–
Cn1cc(-c2nc3cnc(N4CCNCC4)nc3n(CCC#N)c2=O)c2ccccc21	> 11.4 µM (inactive)	14.5% (inactive)	1.75% (inactive)	–	> 9.22 µM (inactive)	> 46 µM (inactive)	inactive	inactive	1.65% (inactive)	-3.78	-5	inactive	inactive	inactive	inactive	inactive	–	3.16 µM (active)	–
COCCn1c(=O)c(-c2ccc(F)cc2)nc2cnc(OC)nc21	> 11.4 µM (inactive)	-3.31% (inactive)	15.2% (inactive)	-15% (inactive)	–	> 46 µM (inactive)	inactive	inactive	4.45% (inactive)	6.98	9.8	inactive	inactive	inactive	inactive	inactive	–	–	–
O=c1c(-c2cc(F)cc(F)c2)nc2cnc(Nc3ccccc3)nc2n1C[C@H]1CCCO1	> 11.4 µM (inactive)	-3.83% (inactive)	-13.7% (inactive)	1.12% (inactive)	> 9.22 µM (inactive)	> 46 µM (inactive)	inactive	inactive	-10.6% (inactive)	17.2	2.07	inactive	inactive	inactive	–	inactive	–	–	-17% (inactive)
O=c1c(-c2ccc(F)cc2)nc2cnc(Oc3ccccc3)nc2n1Cc1cccs1	> 11.4 µM (inactive)	-11.6% (inactive)	2.8% (inactive)	1.3% (inactive)	> 9.22 µM (inactive)	> 46 µM (inactive)	inactive	inactive	-20.3% (inactive)	-6.12	-29.7	inactive	inactive	inactive	3.16 µM (active)	inactive	–	–	–
